Usually inhibition stands for the relative decrease from the control value, in per cent.

Unmarked numbers belong to inactive results. The source made the active and inactive calls. Rule as the data show it, unless noted: active = inhibition above about 33%; inactive = the rest.

The text below walks through data of PubChem BioAssay.

Test [1] can be described thus: StAR promoter reporter inhibitors, counter-screen for LRH-1 inverse agonist project, cell-based, luminescence, high throughput (AID 651611; in the data active = inhibition above about 28%). The conditions noted are these: StAR promoter luciferase reporter counterscreen, at 3.6 µM, hits give high values. A general note: The purpose of a counterscreen is to sort out artefacts and off-target activity.
Test [2] deals with Nuclear receptor subfamily 5 group A member 2 (Homo sapiens) (UniProt O00482). In words: LRH-1 (NR5A2) inverse agonists, retest, confirmation, cell-based, luminescence (AID 651613; in the data active = inhibition above about 42%;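 also: HEK293T cells co-transfected with LRH-1 and StAR promoter luciferase reporter; 0% = vehicle wells and 100% = parental cells lacking receptor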). The conditions noted are these: cell-based LRH-1 luciferase reporter, inverse agonism; at 3.6 µM; hits give high values.
For test [3], the target named is Steroidogenic factor 1 (Homo sapiens) (UniProt Q13285). In words: SF1 (NR5A1) inverse agonists, counter-screen for LRH-1 inverse agonist project, cell-based, luminescence, high throughput (AID 651614; in the data active = inhibition above about 44%;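 also: cells cotransfected with StAR promoter reporter and SF1 expression vector; 0% = vehicle on cells with receptor and 100% = vehicle on cells lacking receptor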). The conditions noted are these: cell-based SF1 luciferase reporter, at 3.6 µM, hits give high values.
Test [4] in a line: VP16 transactivation reporter inhibitors, counter-screen for LRH-1 inverse agonist project, cell-based, luminescence, high throughput (AID 651615). The conditions noted are these: Gal4-VP16 luciferase reporter cells, at 3.6 µM, hits give high values.

Sequence of Nuclear receptor subfamily 5 group A member 2 (Homo sapiens) (O00482 whole entry, looked up): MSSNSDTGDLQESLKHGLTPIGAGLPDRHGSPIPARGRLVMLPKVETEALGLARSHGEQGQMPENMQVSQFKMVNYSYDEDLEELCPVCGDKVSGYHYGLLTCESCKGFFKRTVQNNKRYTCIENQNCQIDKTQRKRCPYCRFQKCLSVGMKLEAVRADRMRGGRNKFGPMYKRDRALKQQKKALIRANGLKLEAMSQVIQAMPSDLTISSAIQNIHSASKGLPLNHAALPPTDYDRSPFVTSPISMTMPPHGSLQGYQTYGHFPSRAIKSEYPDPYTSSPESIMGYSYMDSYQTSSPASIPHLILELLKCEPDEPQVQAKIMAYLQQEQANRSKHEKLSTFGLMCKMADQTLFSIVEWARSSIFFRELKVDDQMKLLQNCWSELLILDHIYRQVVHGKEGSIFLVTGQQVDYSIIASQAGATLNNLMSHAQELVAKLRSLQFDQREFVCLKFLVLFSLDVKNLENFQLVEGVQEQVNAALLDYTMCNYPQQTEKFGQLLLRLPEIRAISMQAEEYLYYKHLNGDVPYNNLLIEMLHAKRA
Sequence of Steroidogenic factor 1 (Homo sapiens) (Q13285 whole entry, looked up, the tested form may be a part): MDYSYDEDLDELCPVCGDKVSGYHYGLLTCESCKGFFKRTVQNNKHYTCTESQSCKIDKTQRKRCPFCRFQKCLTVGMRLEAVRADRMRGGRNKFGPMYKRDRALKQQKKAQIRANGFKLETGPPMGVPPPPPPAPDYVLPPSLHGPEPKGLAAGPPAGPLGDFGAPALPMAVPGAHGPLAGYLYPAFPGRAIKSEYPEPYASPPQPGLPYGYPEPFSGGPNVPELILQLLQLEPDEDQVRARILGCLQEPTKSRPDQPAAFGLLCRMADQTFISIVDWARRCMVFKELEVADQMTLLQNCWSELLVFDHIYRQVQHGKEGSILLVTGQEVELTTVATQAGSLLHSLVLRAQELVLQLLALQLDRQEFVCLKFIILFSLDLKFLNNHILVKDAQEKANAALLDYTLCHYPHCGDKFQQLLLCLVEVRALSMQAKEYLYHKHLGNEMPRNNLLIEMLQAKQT

On to `COc1ccc(-c2cc(NC=O)c3ncc(-c4ccc(OC)c(OC)c4)n3c2)c(OC)c1`, for which the inhibition was 65.5% (active) in test [1], 53.5% (active) in test [2], 62% (active) in test [3] and 2.18% in test [4].

In the case of `CC(=O)Oc1ccc(-c2ccc(C(=O)Nc3cccc(S(=O)(=O)N4CCOCC4)c3)cc2)cc1`, the inhibition in test [1] was 25.5%; in test [2], 35.1%; in test [3] it was 52.1% (active); in test [4], 59.4% (active).

As to `O=C(CN1C(=O)NC2(CCCC2)C1=O)NCCc1ccc(F)cc1`, the inhibition in test [1] is 15.3%; in test [2], 44.2% (active); in test [3], 40.8%; in test [4] it was 5.08%.

Consider `CC(=O)Nc1cccc(-c2cc(NC=O)c3ncc(-c4cccc(C(C)=O)c4)n3c2)c1`, for which the inhibition was 29.1% (active) in test [1], 57.6% (active) in test [2], 53.2% (active) in test [3] and -34.5% in test [4].

For the molecule `CCOC(=O)N1CCN(C(=O)CCl)CC1`, the inhibition is 11% in test [1], 56% (active) in test [2], 57.9% (active) in test [3] and -8.13% in test [4].

For the molecule `CC(=O)N1CCN(c2cc(N3CCCC3)c(F)cc2[N+](=O)[O-])CC1`, the inhibition in test [1] is 2.68%; in test [2], 57.4% (active); in test [3] it was 48.7% (active); in test [4], -0.47%.

For `CC(NC(=O)c1ccco1)C(c1cccs1)N1CCN(c2ccccc2)CC1` (stereo unspecified), the inhibition is 6.91% in test [1], 34.9% in test [2], 34.2% in test [3] and -0.25% in test [4].

Take `O=C(Cc1ccc(Cl)cc1Cl)Nc1ccncc1Cl`: the inhibition is 16.4% in test [1], 65.9% (active) in test [2], 70% (active) in test [3] and 47.1% (active) in test [4].

Consider `CCOc1cc2c(cc1OCC)C(c1ccc(OC)cc1)N(c1ccccc1)C(=O)C2` (stereo unspecified), for which the inhibition in test [1] was -4.63%; in test [2] it was 3.16%; in test [3], -5%; in test [4], -4.52%.
